The results in this text go back to PubChem BioAssay (Tox21).

Assay [1] in a line: qHTS assay to identify small molecule antagonists of the estrogen related receptor (ERR) signaling pathway from Tox21 library - cell viability counter screen (AID 1224834). Note: nearly all actives have a fitted effect of over 30% in size. Note: potency is the fitted concentration of half-maximal effect. The method in brief:
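Viability readout (CellTiter-Fluor fluorescence, 30 min at 37 C) multiplexed with the ERR assay; cells treated 17.5 h at 37 C with compounds delivered in DMSO.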
In general terms: Quantitative high-throughput screening tests each substance at several concentrations.

Assay [2] deals with Luciferin 4-monooxygenase (Photinus pyralis) (UniProt P08659). Description: qHTS assay to identify small molecule inhibitors of firefly luciferase (AID 1224835). For activity change, negative = inhibition: series mostly up to about 120 µM. Note: nearly all actives have a fitted effect of over 25% in size. Note: potency is the fitted concentration of half-maximal effect. In short, it runs like this: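 Biochemical qHTS: compounds run as interplate titrations against purified firefly enzyme, with D-luciferin and ATP each at its KM concentration. Light output recorded by CCD imaging.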
Chain of Luciferin 4-monooxygenase (Photinus pyralis) (P08659 whole entry, looked up): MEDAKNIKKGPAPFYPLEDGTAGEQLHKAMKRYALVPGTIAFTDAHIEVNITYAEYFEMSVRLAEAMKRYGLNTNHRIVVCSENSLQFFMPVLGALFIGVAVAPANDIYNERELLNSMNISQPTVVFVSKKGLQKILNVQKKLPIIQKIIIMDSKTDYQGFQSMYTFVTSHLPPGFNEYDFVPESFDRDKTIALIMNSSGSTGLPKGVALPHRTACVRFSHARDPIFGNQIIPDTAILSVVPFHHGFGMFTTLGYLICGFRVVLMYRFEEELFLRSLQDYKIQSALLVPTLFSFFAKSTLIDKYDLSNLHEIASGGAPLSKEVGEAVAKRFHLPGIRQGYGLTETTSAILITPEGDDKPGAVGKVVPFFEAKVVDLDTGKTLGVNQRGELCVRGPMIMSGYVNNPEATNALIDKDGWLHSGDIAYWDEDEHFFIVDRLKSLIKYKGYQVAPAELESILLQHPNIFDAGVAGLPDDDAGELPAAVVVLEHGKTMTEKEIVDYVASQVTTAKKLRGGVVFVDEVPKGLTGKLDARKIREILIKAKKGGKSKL

Assay [3] can be described thus: qHTS assay to identify small molecule agonists of the constitutive androstane receptor (CAR) signaling pathway - cell viability counter screen (AID 1224836). For viability change, negative = cytotoxic: series mostly up to about 92 µM. Note: nearly all actives have a fitted effect of over 45% in size. Note: potency is the fitted concentration of half-maximal effect. In short, it runs like this:
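HepG2-CYP2B6-hCAR, 2500 cells/well, 4 h pre-incubation; cpd 15 conc + PK11195 0.75 uM final; 23 h, 37 C/5% CO2; CellTiter-Fluor, fluorescence.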

Assay [4] in a line: qHTS assay to identify small molecule antagonists of the constitutive androstane receptor (CAR) signaling pathway - cell viability counter screen (AID 1224837). For activity change, negative = cytotoxicity: series mostly up to about 92 µM. Note: nearly all actives have a fitted effect of over 45% in size. Note: potency is the fitted concentration of half-maximal effect. The method in brief:
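Fluorescence from CellTiter-Fluor served as the viability signal. Human hepatoma HepG2 cells stably bearing hCAR and CYP2B6-2.2kb received compound plus CITCO (50 nM final) for 23 hr.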

Assay [5] can be described thus: qHTS assay to identify small molecule antagonists of the estrogen related receptor signaling pathway with the pleiotropic PPARgamma coactivator (PGC) from Tox21 10K library - cell viability counter screen (AID 1224840; active = well fitted cell-killing curve with a large enough effect in the repeat runs, not every such curve was filed as active; note: nearly all actives have a fitted effect of over 40% in size; note: potency is the fitted concentration of half-maximal effect). In short, it runs like this: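 Compounds in DMSO, alongside positive and negative controls, were pinned onto PGC/ERR cells (2,000 per well). Exposure lasted 17.5 hours at 37 C, followed by a 30-minute CellTiter-Fluor incubation and fluorescence reading.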

Assay [6] addresses Nuclear receptor subfamily 1 group I member 3 (Homo sapiens) (UniProt Q14994). Description: qHTS assay to identify small molecule antagonists of the constitutive androstane receptor (CAR) signaling pathway (AID 1224838).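 Note: HepG2 cells stably expressing hCAR with CYP2B6 luciferase reporter stimulated by CITCO; nearly all actives have a fitted effect of over 40% in size.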 The method in brief: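 Quantitative HTS in double-stable HepG2-CYP2B6-hCAR cells. After 4 h plating, cells get compound (15 concentrations) and CITCO at 50 nM final, incubate 24 h at 37 C, then ONE-Glo luminescence is read.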

For assay [7] the target is unchanged. Description: qHTS assay to identify small molecule agonists of the constitutive androstane receptor (CAR) signaling pathway (AID 1224839).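 For activation: HepG2 cells stably carrying human CAR and a CYP2B6 luciferase reporter; series mostly up to about 92 µM.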 Note: nearly all actives have a fitted effect of over 15% in size. Note: potency is the fitted concentration of half-maximal effect. In short, it runs like this:
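HepG2-CYP2B6-hCAR cells, 2500/well, 4 h pre-incubation; compounds 15 conc.; PK11195 0.75 uM final; 24 h, 37 C/5% CO2; ONE-Glo luciferase read.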

The nature of assay [8]: qHTS assay to identify small molecule agonists of the estrogen related receptor signaling pathway with the pleiotropic PPARgamma coactivator (PGC) from Tox21 10K library (AID 1224842). Note: nearly all actives have a fitted effect of over 15% in size. Note: potency is the fitted concentration of half-maximal effect. In short, it runs like this:
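PGC/ERR reporter cell line, 2,000 cells per well, incubated 6 h at 37 C before 23 nL compound in DMSO was added. After 18 h at 37 C, One-Glo luminescence read following 30 min at room temperature.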

A short description of assay [9]: qHTS assay to identify small molecule antagonists of the estrogen related receptor signaling pathway with the pleiotropic PPARgamma coactivator (PGC) from Tox21 10K library (AID 1224841; call rule not given here; note: series mostly up to about 92 µM; actives are mostly falling curves and most rising ones were filed inactive; nearly all actives have a fitted effect of over 50% in size). The method in brief: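 Compound exposure ran 18 hours at 37 C in PGC/ERR cells (2,000/well) that had first rested 6 hours in a 37 C/5% CO2 incubator. Luciferase activity was then detected with One-Glo after a 30-minute room-temperature step.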

Inconclusive results are not listed. A number with no mark means an inactive call. Activity calls are given as the source filed them. Unless noted, calls come from the whole dose curve; as a rule, active = well fitted curve in the direction sought with a large enough effect in the repeat runs; inconclusive = weak or mixed curves; inactive = no such curve, though single readings can be large; an effect the other way counts as inactive or inconclusive.
% is set by controls: 0 for no effect and ±100 for the full control effect.

Chain of Nuclear receptor subfamily 1 group I member 3 (Homo sapiens) (Q14994 whole entry, looked up): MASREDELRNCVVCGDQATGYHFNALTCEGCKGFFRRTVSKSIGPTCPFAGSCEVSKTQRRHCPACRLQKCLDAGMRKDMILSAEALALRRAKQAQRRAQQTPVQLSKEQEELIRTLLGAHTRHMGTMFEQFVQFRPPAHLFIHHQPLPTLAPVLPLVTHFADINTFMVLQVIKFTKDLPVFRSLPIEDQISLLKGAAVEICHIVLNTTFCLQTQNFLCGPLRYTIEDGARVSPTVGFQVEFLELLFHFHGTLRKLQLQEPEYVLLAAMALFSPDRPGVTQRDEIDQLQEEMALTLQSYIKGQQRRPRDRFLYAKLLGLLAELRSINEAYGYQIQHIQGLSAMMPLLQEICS

For `C[C@H]1C[C@H]2[C@@H]3CCC4=CC(=O)C=C[C@]4(C)[C@@]3(F)[C@@H](O)C[C@]2(C)[C@@]1(O)C(=O)COP(=O)(O)O`, the Potency result in assay [1], in assay [2], in [3], in assay [4] and in assay [5] was “inactive” each time.
On to `C=CC(O)CCCCC` (stereo unspecified), for which the Potency result in assay [1], in assay [2], in [3], in [4], in [6] and in assay [7] was “inactive” in each case. Besides, the Potency entry in [5] and in assay [8] was “inactive” each time.
For the molecule `NCCOCCOCCN`, the Potency entry in assay [1], in assay [2], in assay [3], in assay [4], in assay [6] and in [7] was “inactive” each time. For the same molecule, the Potency result in assay [9] and in assay [8] was “inactive” each time.
Regarding `[O-][n+]1ccc(Cl)cc1`, the Potency entry in assay [1], in assay [2], in [3], in assay [4], in assay [6] and in assay [7] was “inactive” in each case. Further, in [5], the Potency result was “inactive”.
As to `CC1(COc2ccc(CC3SC(=O)NC3=O)cc2)CCCCC1` (stereo unspecified), the Potency entry in assay [1], in assay [3], in assay [4], in assay [6], in assay [5] and in assay [9] was “inactive” in each case. For the same molecule, the Potency in assay [2] was 27.5 µM (active).
In the case of `C=C(C)C(=O)OCCCCCCCCCCOC(=O)C(=C)C`, the Potency result in [1], in assay [2], in [3], in assay [4], in assay [6] and in assay [7] was “inactive” in each case. For the same molecule, the Potency result in assay [5], in assay [9] and in assay [8] was “inactive” each time.
Take `O=C(O)c1cc(C(=O)O)cc([N+](=O)[O-])c1`: the Potency result in [1], in assay [2], in assay [3], in assay [4], in assay [6] and in assay [7] was “inactive” throughout. Further, the Potency result in [5] was “inactive”.
As to `C[C@]12CCC(=O)C=C1[C@@H]1C[C@@H]1[C@H]1[C@@H]3[C@@H]4C[C@@H]4[C@@]4(CCC(=O)O4)[C@@]3(C)CC[C@@H]12`, the Potency result in assay [1], in [2], in [3], in assay [4], in [6] and in [7] was “inactive” throughout. Besides, the Potency entry in assay [5] and in assay [8] was “inactive” throughout.
`Nc1ccc(C(=O)Oc2ccccc2)c(O)c1`: the Potency result in [1], in assay [3], in [4], in assay [6], in assay [5] and in assay [9] was “inactive” each time. Moreover, the Potency in [2] was 13.8 µM (active); in [8], 13.3 µM (active).
On to `Cc1cc(C)c(C)c(O)c1`, for which the Potency result in [1], in assay [2], in assay [3], in assay [4], in assay [6] and in assay [7] was “inactive” throughout. Besides, the Potency entry in assay [5], in assay [9] and in assay [8] was “inactive” in each case.
On to `CC(C(=O)O)c1ccc2c(c1)Cc1cccnc1O2` (stereo unspecified), for which the Potency result in assay [1], in assay [2], in [3], in assay [4] and in assay [5] was “inactive” throughout.
On to `O=C(OCCCCCOC(=O)c1ccccc1)c1ccccc1`, for which the Potency result in [1], in assay [2], in assay [3], in assay [4], in assay [6] and in assay [7] was “inactive” throughout. Also, the Potency result in [5], in assay [9] and in assay [8] was “inactive” throughout.
Take `COc1ccc(C(=O)c2ccc(C)cc2)c(O)c1`: the Potency entry in assay [1], in assay [3], in assay [4], in [6] and in [9] was “inactive” in each case. Moreover, the Potency in [2] is 11.4 µM (active); in assay [7], 27.6 µM (active); in assay [8] it was 7.78 µM (active).
Regarding `Cc1c(Nc2ncccc2C(=O)O)cccc1C(F)(F)F`, the Potency result in assay [1], in assay [3], in assay [4], in assay [6] and in assay [5] was “inactive” throughout. In addition, the Potency in assay [2] was 17.4 µM (active).
For the molecule `CC(C(=O)O)c1ccc(/C=C2\CCCCC2=O)cc1` (stereo unspecified), the Potency result in assay [1], in assay [3], in assay [4], in assay [6] and in [5] was “inactive” each time. Moreover, the results for the Potency in [2] and in [7] were 30.9 µM (active) and 26.6 µM (active), respectively.
As for `Cc1c(N=C=O)cccc1N=C=O`, the Potency entry in [1], in assay [2], in assay [3], in [4], in assay [6] and in [7] was “inactive” throughout. For the same molecule, the Potency entry in assay [5] was “inactive”.
In the case of `O=C1c2ccccc2C(=O)C1c1ccc2cc(S(=O)(=O)O)cc(S(=O)(=O)O)c2n1`, the Potency is 29.5 µM (active) in assay [1]; 30.6 µM (active) in [2]; 66.1 µM (active) in assay [3]; 52.5 µM (active) in assay [4]; 41.7 µM (active) in assay [7]; 33.1 µM (active) in [5]. In addition, the Potency entry in assay [6], in assay [9] and in assay [8] was “inactive” in each case.
On to `CCCCC(CC)COCCC#N` (stereo unspecified), for which the Potency entry in [1], in assay [2], in [3], in assay [4], in [6] and in [7] was “inactive” throughout. For the same molecule, in [5], the Potency entry was “inactive”.
As for `Clc1ccccc1-c1nc(-c2ccncc2)no1`, the Potency entry in [1], in [3] and in [4] was “inactive” each time. In addition, the Potency in assay [2] was 2.75 µM (active); in assay [7], 10.6 µM (active).
Take `O=[N+]([O-])c1cccc(I)c1`: the Potency entry in assay [1], in assay [2], in assay [3], in assay [4], in [6] and in [7] was “inactive” each time. In addition, the Potency entry in assay [5] is “inactive”.
`O=C(O)c1cccc(C(=O)O)c1C(=O)O`: the Potency result in [1], in assay [2], in assay [3], in assay [6], in assay [7] and in assay [5] was “inactive” in each case.
With `CC(C)=CCCC(C)C=O` (stereo unspecified), the Potency result in [1], in [2], in assay [3], in [6], in assay [7] and in [5] was “inactive” each time.
In the case of `C=Cc1ccc(C=C)cc1`, the Potency result in assay [1], in [2], in assay [3], in assay [4], in [5] and in assay [8] was “inactive” each time.
In the case of `CCCCCCCCCCCCCCCCCCCl`, the viability change, negative = cytotoxic in [1] is -0.218% [at 8.39 µM]; in assay [3], 3.36% [at 8.39 µM]. Moreover, in assay [2], the activity change, negative = inhibition is 2.69% [at 10.5 µM]. The activity change, negative = cytotoxicity in [4] was 3.1% [at 8.39 µM]. Moreover, in assay [9], the activity, negative = inhibition is 20.1% [at 8.39 µM]. Moreover, in assay [8], the activation is 1.05% [at 8.39 µM].
Consider `O=C(O)c1c2ccccc2cc2ccccc12`, for which the Potency result in assay [1], in assay [2], in assay [3], in assay [4] and in [5] was “inactive” each time.
For `C1=COCCC1`, the Potency entry in [1], in assay [2], in assay [3], in assay [4] and in [5] was “inactive” throughout.
Turning to `FC1(F)C(F)(F)C(F)(F)C2(F)C(F)(C1(F)F)C(F)(F)C(F)(F)C1(F)C(F)(F)C(F)(F)C(F)(F)C(F)(F)C12F` (stereo unspecified), the Potency entry in assay [1], in [2], in [3], in assay [6], in assay [7] and in assay [5] was “inactive” each time.
Turning to `CC(C)(C)c1cc(C=O)cc(C(C)(C)C)c1O`, the Potency result in [1], in assay [2], in [3], in assay [4] and in assay [5] was “inactive” throughout.
